Common to all, as to test: growth (OD600 after 10 h); higher = more growth (less inhibition)
The test system of experiment [1] is E. coli TESEC Alr+ wild-type control. Particulars: compound 0.1 mM; raw OD600 reference: median of DMSO wells 0.241, cell-free background 0.041. On the procedure:
(§1)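 TESEC Mtb Alr E. coli, or the Alr+ wild-type control, in 384-well plates with Prestwick library compounds at 0.1 mM and 1% DMSO, across arabinose induction levels of 1E3 to 1E7 nM. Growth is read as OD600 after 10 h at 37 °C in triplicate biological replicates.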

Experiment [2] relates to E. coli TESEC Mtb Alr. To be noted: compound 0.1 mM. The protocol:
as §1

Experiment [3] deals with E. coli TESEC Mtb Asd. To be noted: compound 0.1 mM. The protocol: (§2)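 TESEC E. coli strains in which the native enzyme is deleted and replaced by arabinose-inducible Mtb Asd, DapB, CysH or TrpD, each grown in its selective medium. Strains were screened against the Prestwick library at 0.1 mM and 1% DMSO in 384-well format at low and high arabinose induction. Growth is read as OD600 after 10 h in triplicate.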

Experiment [4] has as its system E. coli TESEC Mtb DapB. To be noted: compound 0.1 mM. On the procedure:
as §2

Experiment [5] deals with E. coli TESEC Alr+ wild-type control. To be noted: compound 0.1 mM; raw OD600 reference: median of DMSO wells 0.49, cell-free background 0.052. On the procedure:
(§3)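 TESEC Mtb Alr E. coli (ΔaraC ΔtolC ΔentC Δalr ΔdadX, arabinose-inducible Mtb Alr) or the Alr+ wild-type control strain, grown in defined M9-fructose medium without D-alanine in 96-well plates with Prestwick library compounds at 0.1 mM and 1% DMSO. Low Alr induction is 0.1 µM arabinose and high induction is 10 mM arabinose.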

For experiment [6], the system named is E. coli TESEC Mtb Alr. Particulars: compound 0.1 mM. On the procedure: as §3
The source holds these as a separate data set.

Setting [7] is: arabinose 1000 nM, raw OD600 reference: median of DMSO wells 0.294, cell-free background 0.041.
Setting [8] is: arabinose 10000 nM, raw OD600 reference: median of DMSO wells 0.264, cell-free background 0.041.
The mark [9] stands for this setting: arabinose 100000 nM, raw OD600 reference: median of DMSO wells 0.201, cell-free background 0.041.
Setting [10] is: arabinose 1000000 nM, raw OD600 reference: median of DMSO wells 0.193, cell-free background 0.041.
[11] abbreviates: arabinose 10000000 nM, raw OD600 reference: median of DMSO wells 0.146, cell-free background 0.041.
The mark [12] stands for this setting: arabinose induction (level): High, raw OD600 reference: median of DMSO wells 0.331, cell-free background 0.041.
Where [13] appears, read: arabinose induction (level): Low, raw OD600 reference: median of DMSO wells 0.417, cell-free background 0.041.
Setting [14] is: arabinose induction (level): High, raw OD600 reference: median of DMSO wells […], cell-free background 0.041.
Where [15] appears, read: arabinose induction (level): Low, raw OD600 reference: median of DMSO wells 0.227, cell-free background 0.041.
Setting [16] is: arabinose 100 nM, raw OD600 reference: median of DMSO wells 0.413, cell-free background 0.052.
[17] abbreviates: arabinose 10000000 nM, raw OD600 reference: median of DMSO wells […], cell-free background 0.052.

Counter-ions that a name gives are not always drawn. ± gives the standard deviation of the averaged measurements.

On to `C[C@@H]1C[C@H]2[C@@H]3C[C@H](F)C4=CC(=O)C=C[C@]4(C)[C@@]3(F)[C@@H](O)C[C@]2(C)[C@@]1(O)C(=O)CO` [Flumethasone], for which the growth is 0.212 ± 0.0028 in experiment [1]; 0.275 ± 0.013 in experiment [2] (setting [7]); 0.256 ± 0.0067 in experiment [2] (setting [8]); 0.188 ± 0.0075 in experiment [2] (setting [9]); 0.154 ± 0.0069 in experiment [2] (setting [10]); 0.127 ± 0.0043 in experiment [2] (setting [11]). Moreover, the growth in experiment [3] (setting [12]) was found to be 0.231 ± 0.007; in experiment [3] (setting [13]) it was 0.429 ± 0.022; in experiment [4] (setting [14]), 0.193 ± 0.011; in experiment [4] (setting [15]), 0.229 ± 0.014; in experiment [5] it was 0.543 ± 0.0085; in experiment [6] (setting [16]), 0.402 ± 0.0073. This compound also displayed a growth in experiment [6] (setting [17]) of 0.307 ± 0.013.
For `NNc1nncc2ccccc12` [Hydralazine hydrochloride], the growth amounted to 0.142 ± 0.0062 in experiment [1]; 0.262 ± 0.022 in experiment [2] (setting [7]); 0.256 ± 0.0092 in experiment [2] (setting [8]); 0.174 ± 0.013 in experiment [2] (setting [9]); 0.12 ± 0.0069 in experiment [2] (setting [10]); 0.13 ± 0.0019 in experiment [2] (setting [11]). Also, the growth in experiment [3] (setting [12]) worked out at 0.206 ± 0.017; in experiment [3] (setting [13]), 0.25 ± 0.021; in experiment [4] (setting [14]), 0.19 ± 0.0027; in experiment [4] (setting [15]), 0.229 ± 0.033; in experiment [5] it was 0.448 ± 0.049; in experiment [6] (setting [16]), 0.404 ± 0.0077. The compound further yielded a growth in experiment [6] (setting [17]) of 0.304 ± 0.018.
Consider `COc1ccccc1OCC(O)COC(N)=O` (centres undefined) [Methocarbamol], for which the growth in experiment [1] came out at 0.2535 ± 0.00091; in experiment [2] (setting [7]), 0.282 ± 0.0088; in experiment [2] (setting [8]) it was 0.275 ± 0.012; in experiment [2] (setting [9]), 0.218 ± 0.018; in experiment [2] (setting [10]) it was 0.187 ± 0.0043; in experiment [2] (setting [11]) it was 0.141 ± 0.006. Besides, the growth in experiment [3] (setting [12]) stood at 0.292 ± 0.018; in experiment [3] (setting [13]) it was 0.397 ± 0.058; in experiment [4] (setting [14]), 0.178 ± 0.012; in experiment [4] (setting [15]), 0.183 ± 0.018; in experiment [5], 0.509 ± 0.11; in experiment [6] (setting [16]), 0.412 ± 0.0098. Besides, the growth in experiment [6] (setting [17]) was found to be 0.347 ± 0.0072.
On to `N[C@@H](C(=O)N[C@@H]1C(=O)N2C(C(=O)O)=C(Cl)CC[C@H]12)c1ccccc1` [Loracarbef], for which the growth in experiment [1] worked out at 0.251 ± 0.0037; in experiment [2] (setting [7]) it was 0.318 ± 0.0031; in experiment [2] (setting [8]) it was 0.224 ± 0.0093; in experiment [2] (setting [9]), 0.211 ± 0.024; in experiment [2] (setting [10]), 0.175 ± 0.0071; in experiment [2] (setting [11]), 0.151 ± 0.0052. Moreover, the growth in experiment [3] (setting [12]) came to 0.362 ± 0.016; in experiment [3] (setting [13]) it was 0.411 ± 0.0062; in experiment [4] (setting [14]) it was 0.226 ± 0.017; in experiment [4] (setting [15]), 0.234 ± 0.014; in experiment [5], 0.529 ± 0.067; in experiment [6] (setting [16]) it was 0.0487 ± 0.0051. Moreover, in experiment [6] (setting [17]), the growth amounted to 0.324 ± 0.024.
On to `O=C(Oc1cccc2cccnc12)c1ccccc1` [Benzoxiquine], for which the growth came out at 0.222 ± 0.0051 in experiment [1]; 0.264 ± 0.016 in experiment [2] (setting [7]); 0.28 ± 0.0036 in experiment [2] (setting [8]); 0.172 ± 0.014 in experiment [2] (setting [9]); 0.198 ± 0.011 in experiment [2] (setting [10]); 0.14 ± 0.01 in experiment [2] (setting [11]). Also, the growth was determined as 0.316 ± 0.12 in experiment [3] (setting [12]); 0.289 ± 0.017 in experiment [3] (setting [13]); 0.182 ± 0.018 in experiment [4] (setting [14]); 0.201 ± 0.015 in experiment [4] (setting [15]); 0.505 ± 0.036 in experiment [5]; 0.368 ± 0.016 in experiment [6] (setting [16]). In experiment [6] (setting [17]), this compound displayed a growth of 0.281 ± 0.01.
Regarding `CCC(C)(C)C(=O)O[C@H]1C[C@@H](C)C=C2C=C[C@H](C)[C@H](CC[C@@H]3C[C@@H](O)CC(=O)O3)[C@H]21` [Simvastatin], the growth in experiment [1] came out at 0.198 ± 0.017; in experiment [2] (setting [7]) it was 0.201 ± 0.015; in experiment [2] (setting [8]), 0.161 ± 0.0024; in experiment [2] (setting [9]), 0.113 ± 0.0033; in experiment [2] (setting [10]), 0.053 ± 0.0021; in experiment [2] (setting [11]) it was 0.0742 ± 0.004. In addition, the growth in experiment [3] (setting [12]) worked out at 0.0906 ± 0.015; in experiment [3] (setting [13]), 0.197 ± 0.023; in experiment [4] (setting [14]), 0.161 ± 0.021; in experiment [4] (setting [15]) it was 0.175 ± 0.0069; in experiment [5], 0.311 ± 0.016; in experiment [6] (setting [16]), 0.392 ± 0.014. Moreover, the growth in experiment [6] (setting [17]) was 0.0705 ± 0.023.
For the compound `COC(c1ccccc1)(c1ccccc1)[C@H](Oc1nc(C)cc(C)n1)C(=O)O` [Ambrisentan], the growth in experiment [1] was found to be 0.217 ± 0.0053; in experiment [2] (setting [7]) it was 0.28 ± 0.0015; in experiment [2] (setting [8]) it was 0.285 ± 0.0062; in experiment [2] (setting [9]), 0.177 ± 0.024; in experiment [2] (setting [10]), 0.224 ± 0.0037; in experiment [2] (setting [11]) it was 0.13 ± 0.0029. In addition, the growth in experiment [3] (setting [12]) amounted to 0.284 ± 0.072; in experiment [3] (setting [13]), 0.315 ± 0.053; in experiment [4] (setting [14]), 0.191 ± 0.016; in experiment [4] (setting [15]), 0.234 ± 0.021; in experiment [5], 0.535 ± 0.022; in experiment [6] (setting [16]), 0.41 ± 0.008. For the same compound, the growth in experiment [6] (setting [17]) was determined as 0.354 ± 0.015.
As for `CC[N+](C)(C)c1cccc(O)c1` [Edrophonium chloride], the growth in experiment [1] turned out to be 0.258 ± 0.011; in experiment [2] (setting [7]), 0.294 ± 0.012; in experiment [2] (setting [8]) it was 0.266 ± 0.004; in experiment [2] (setting [9]), 0.227 ± 0.03; in experiment [2] (setting [10]), 0.192 ± 0.012; in experiment [2] (setting [11]), 0.144 ± 0.0031. Moreover, the growth in experiment [3] (setting [12]) is 0.384 ± 0.013; in experiment [3] (setting [13]), 0.403 ± 0.013; in experiment [4] (setting [14]), 0.203 ± 0.017; in experiment [4] (setting [15]), 0.27 ± 0.098; in experiment [5], 0.437 ± 0.029; in experiment [6] (setting [16]), 0.401 ± 0.015. The compound also displayed a growth in experiment [6] (setting [17]) of 0.346 ± 0.029.

(Values after the supplement of paper PMC9262897, “Low-cost anti-mycobacterial drug discovery using engineered E. coli” (Nature Communications, 2022).)
